Several values for one entry are separate records, joined by “and”; a condition that tells them apart may be missing. Identical values can stand only once.
assay: inducers of human heat shock response, cell-based, HSE luciferase (AID 1611); settings: human cells, HSE-luciferase heat shock reporter; stronger effect = higher value

Row | Structure (SMILES) | fold change
1 | COc1c2occc2c(OC)c2c(=O)cc(C)oc12 | 0.96
2 | CC(C)CC(NC(=O)CCN)C(=O)O (stereo not given) | 1.04
3 | NCCCCCCNS(=O)(=O)c1cccc2c(Cl)cccc12 | 1.18 and 0.78
4 | CCN(CC)CCNC(=O)c1cc(Br)c(N)cc1OC | 1.36
5 | NCC(O)CC(=O)O (stereo not given) | 0.94
6 | CCC1(C)CC(=O)NC1=O (stereo not given) | 1.19
7 | Cn1c(=O)c2[nH]cnc2n(C)c1=O | 1.18
8 | CC(=O)[C@H]1CCC2C3CC=C4C[C@@H](O)CC[C@]4(C)C3CC[C@@]21C (stereo not given in full) | 0.92
9 | CC(=O)OCC1=C(C(=O)O)N2C(=O)[C@@H](NC(=O)CSc3ccncc3)[C@H]2SC1 | 0.82
10 | Nc1ccc(S(=O)(=O)Nc2cnc3ccccc3n2)cc1 | 1.17
11 | CN1C(C(=O)Nc2ccccn2)=C(O)c2sccc2S1(=O)=O | 0.84
12 | Fc1ccc(C(c2ccc(F)cc2)N2CCN(C/C=C/c3ccccc3)CC2)cc1 | 1.3
13 | O=c1c(O)cc2c(O)oc3c(=O)c(O)cc4c3c2c1CC=4O | 1.46
14 | Cc1ccccc1OCC(O)CO (stereo not given) | 0.73
15 | O=C(O)c1ccccc1O | 0.73
16 | CN1C2CC(OC(=O)[C@H](CO)c3ccccc3)C[C@H]1[C@H]1OC21 (stereo not given in full) | 1.34
17 | CC(C)NNC(=O)c1ccncc1 | 1.02
18 | NC(=O)NC1NC(=O)NC1=O (stereo not given) | 0.91
19 | C=C[C@H]1CN2CC[C@H]1C[C@@H]2[C@H](O)c1ccnc2ccc(OC)cc12 | 1.63
20 | C[n+]1c2cc(N)ccc2cc2ccc(N)cc21 | 1.45

Row | Structure (SMILES) | fold change
21 | O=C(OCC(O)CO)c1ccccc1Nc1ccnc2cc(Cl)ccc12 (stereo not given) | 0.5
22 | CCOc1ccc2c(c1)C(C)=CC(C)(C)N2 | 1.18
23 | CCCCCCCCCCCCCCCC(=O)OC/C=C(C)/C=C/C=C(C)/C=C/C1=C(C)CCCC1(C)C | 1.08
24 | N[C@@H]1[C@@H](O)[C@H](O)[C@@H](CO)O[C@H]1O | 1.15
25 | CNCCC=C1c2ccccc2CCc2ccccc21 | 1.45
26 | Oc1ccc(Cl)c2cccnc12 | 1.15
27 | CCN(CC)CCOC(=O)C1(C2CCCCC2)CCCCC1 | 0.64
28 | N[C@@H]1CONC1=O | 1.23
29 | NS(=O)(=O)c1cc2c(cc1Cl)NCNS2(=O)=O | 0.97
30 | CN(C)CCC(c1ccccc1)c1ccccn1 (stereo not given) | 1.7
31 | C[C@H](CS)C(=O)N1CCC[C@H]1C(=O)O | 0.72
32 | CCN(CC)CCOc1ccc2c(c1)C(=O)c1cc(OCCN(CC)CC)ccc1-2 | 0.93
33 | O=C1CCC(N2C(=O)c3ccccc3C2=O)C(=O)N1 (stereo not given) | 0.89
34 | C=C(C)[C@H]1CC=C(C(=O)O)CC1 | 1.32
35 | CC(C)NCC(O)COc1cccc2ccccc12 (stereo not given) | 0.95
36 | Cc1ccc(/C(=C\CN2CCCC2)c2ccccn2)cc1 | 0.61
37 | CC(COc1ccccc1)NC(C)[C@H](O)c1ccc(O)cc1 (stereo not given in full) | 5.01
38 | CCN(CC)CCOC(=O)C(c1ccccc1)C1CCCCC1 (stereo not given) | 1.12
39 | OCc1ccccc1O[C@@H]1O[C@H](CO)[C@@H](O)[C@H](O)[C@H]1O | 1.04
40 | NC[C@H]1O[C@H](O[C@H]2[C@H](O)[C@@H](O[C@H]3O[C@H](CO)[C@@H](O)[C@H](N)[C@H]3O)[C@H](N)C[C@@H]2N)[C@H](O)[C@@H](O)[C@@H]1O | 1.87

Source: PubChem BioAssay AID1611 (NINDS Approved Drug Screening Program, 2009)
